Experimental findings from ChEMBL document CHEMBL4513216, “Probing the Open Global Health Chemical Diversity Library for Multistage-Active Starting Points for Next-Generation Antimalarials” (ACS Infect Dis, 2020) are described below.

Out of some 68,000 compounds screened, about 2,700 (4%) showed an effect of 50% or more. Only a selection was taken, and strong results are over-represented in it overall.

In this experiment the test system is Plasmodium berghei. The experiment in a line: Screen against P. berghei liver stage (PbLuc), transformed with Luciferase, at 2uM. It is filed as functional, HepG2. Particulars: tested at 2 uM.
For `N#Cc1cn(C2CC2)c(=O)n(CC(O)c2ccc(Cl)cc2)c1=O` (stereo unspecified), the INHIBITION stood at 28.33%.
As for `CC(=O)c1c(F)cccc1NCC(O)C1CC1` (stereo unspecified), the figure is 31.96%; as for `CNC(=O)C1CCN(c2ncnc3c2CCN(C(=O)C2CC2)C3)C1` (stereo unspecified), 16.53%; as for `O=C(NCc1cccnc1N1CCCCC1)c1ccc2[nH]nnc2c1`, 54.47%.
As for `c1nc(N2CCCC2Cn2cncn2)c2sccc2n1` (stereo unspecified), the figure is -48.41%.
Under `Cc1nc(C2CCCN2C(=O)Cc2cccc(F)c2)nc(O)c1C` (stereo unspecified) stands 27.81%; under `CN1CCN(C2COC3(CCN(Cc4ccsc4)CC3)C2)CC1` (stereo unspecified), -0.38%; under `Cc1nc(C)c(C(=O)N2CCCC(c3cnccn3)C2)s1` (stereo unspecified), 38.65%.
As to `Cn1cc(C2COC3(CCN(C(=O)Cc4ccccc4)CC3)C2)cn1` (stereo unspecified), the INHIBITION came to 2.27%.
As for `Cc1noc(CCCC(=O)Nc2cc(C(F)(F)F)c[nH]c2=O)n1`, the figure is -30.49%.
Under `Cc1ncsc1CN1C[C@@H]2CN(Cc3cccnc3)CCO[C@@H]2C1` stands 54.13%.
On to `COc1ccc(CCN2CCOC(Cn3nc(C)nc3C)C2)cc1` (stereo unspecified), for which the INHIBITION was 34.97%.
As for `CCNC(=O)[C@@H]1CCCN1C1(C(=O)NC)CCC1`, the figure is 10.65%; as for `CN(C)C(=O)CO[C@H]1CN(Cc2ccc(F)cc2)[C@@H]2CCCO[C@H]12`, -84.27%.
Regarding `CCN(CCCN1CCOCC1)C(=O)c1cnn(CC)c1`, the INHIBITION was 35.54%.
Under `O=C(CCn1cccc1)NCc1ccc(CN2CCCCCC2)o1` stands 56.24%.
As for `Cc1ncsc1C(=O)NC1CCN(CCC(N)=O)CC1`, the INHIBITION was -7.02%.
As for `O=C(NCCn1ccnc1)N1CCN(Cc2cccs2)CC1`, the figure is -68.26%; as for `CS(=O)(=O)c1nccn1Cc1ccc(F)cc1Cl`, 29.43%.
Under `CCn1nc(C)c(NC(=O)CN2CC[C@H](CO)[C@@H](O)C2)c1C` stands 7.29%.
As for `Cc1nc2ccccc2nc1CN1CCCC1c1c(C)nn(C)c1C` (stereo unspecified), the INHIBITION came to 28.51%.
Regarding `CCOc1ncccc1C(=O)N1CCCCC1c1nccs1` (stereo unspecified), the INHIBITION was found to be 67.59%.
For the compound `CC(C)(C)c1nnc(CN2CCOC(Cn3cccn3)C2)o1` (stereo unspecified), the INHIBITION came to 11.18%.
Regarding `CN(C)Cc1nnc(C2CCCN(c3ncccc3F)C2)n1C` (stereo unspecified), the INHIBITION was 6.39%.
As for `CCCN(CC1CC1)S(=O)(=O)c1ccc(NC(C)=O)cc1`, the figure is -13.12%; as for `Cc1cn2nc(N3CCN(Cc4c(C)noc4C)CC3)sc2n1`, -4.99%; as for `Cc1ccc(CCN2CCCC23Cc2ccccc2CNC3=O)cc1` (stereo unspecified), 57.24%.
Under `O=C(O)c1nnn(-c2ccc(OC(F)(F)F)cc2)c1-c1ccncc1` stands 3.22%.
Consider `Cc1nc(C(C)C)ncc1C(=O)N1CCc2c(nc(N(C)C)[nH]c2=O)C1`, for which the INHIBITION came to 55.36%.
For the compound `Cc1cc(-n2nc(C3CC3)nc2-c2csnn2)ccn1`, the INHIBITION was found to be -77.53%.
Under `c1ncc(-c2ccc(C3CNCCO3)nc2)cn1` (stereo unspecified) stands 27.3%; under `Cc1cc(C(=O)N2CCN(C(=O)CCC3CCCCC3)CC2)n(C)n1`, 74.44%.
As for `CCOC(=O)N1CCC(NC(C)Cc2cc(C)n[nH]2)CC1` (stereo unspecified), the figure is -0.88%; as for `COCCC(C)NS(=O)(=O)c1ccc(C)c(N(C)C)c1` (stereo unspecified), 52.6%.
Under `O=C(C1CCCO1)N1CCC(n2cc(-c3ccc(F)cc3)nn2)CC1` (stereo unspecified) stands 31.51%; under `O=C(Cc1nc(-c2ccncc2)n[nH]1)NCCCN1CCOCC1`, 15.46%.
`Cc1cc2cc(Nc3c(C#N)c(=O)n(C)c(=O)n3C)ccc2[nH]1`: the INHIBITION was found to be 13.53%.
Under `COc1c(CNC2CCCN(c3ncccn3)C2)c(C(C)C)nn1C` (stereo unspecified) stands 56.02%.
As for `CN(CC(=O)Nc1ccncc1)C1CCCN(c2cccnn2)C1` (stereo unspecified), the figure is 7.13%; as for `Cc1c(C(=O)N2CC(O)C2)nnn1-c1cccc2cnccc12`, 50.31%.
For the compound `COC(=O)CC(c1cccnc1)c1oc(C)cc(=O)c1O` (stereo unspecified), the INHIBITION was 24.02%.
With `Cc1nn(C)c(C)c1C1CCCN1Cc1nc(C)c2ccccc2n1` (stereo unspecified), the INHIBITION is on record as 5.1%.
With `CCC(NC(=O)C1CCN(S(C)(=O)=O)CC1)c1ccc(OC)cc1` (stereo unspecified), the INHIBITION was 19.7%.
Under `CC(C)CC(O)C1CCN(C(=O)c2coc(CN3CCOCC3)c2)CC1` (stereo unspecified) stands 13.19%.
With `O=C(CC1CC1)N1CCO[C@H]2[C@H](OCCCn3cccn3)CC[C@@H]21`, the INHIBITION is recorded as 37.74%.
As for `Cc1ccc(NS(=O)(=O)c2c[nH]c3ncccc23)nc1`, the figure is -27.36%.
`O=C(NCCN1CCOCC1)c1ccn(COc2ccc(F)cc2)n1`: the INHIBITION is -10.62%.
As for `N[C@@H]1CCC[C@@H](Oc2ccc(F)cc2Oc2cccc(F)c2)[C@@H]1O`, the figure is 35.73%.
As for `CC(C)c1nc(CN2CCCC2Cn2cncn2)no1` (stereo unspecified), the INHIBITION is -13.92%.
As for `CCC[C@@H]1CN(Cc2ccc(C(F)(F)F)nc2)C[C@H]1C(=O)O`, the INHIBITION is 21.97%.
As for `c1ccc(NC[C@@H]2CCC[C@@H]3CN(Cc4csnn4)C[C@@H]32)nc1`, the figure is 24.51%.
Turning to `CN(C)S(=O)(=O)N1CCC[C@]2(C[C@@H](Oc3ccccn3)CO2)C1`, the INHIBITION is listed as 19.61%.
Under `O=C(Cc1cccs1)N1CCCC(CNS(=O)(=O)Cc2ccccc2)C1` (stereo unspecified) stands -40.36%.
With `Cc1cc(CN2CCC3(CC2)CC(C(=O)O)N(C(=O)C2CC2)C3)oc1C` (stereo unspecified), the INHIBITION amounted to 9.11%.
As for `O=C(CN1CCCC1c1nc2cc(F)ccc2[nH]1)NCc1ccccn1` (stereo unspecified), the figure is 57.75%; as for `CCN1CCN(C(=O)CCc2c(C)noc2Cl)CC1`, -61.5%; as for `O=C(c1cccnc1O)N(Cc1cccs1)CC1CCCO1` (stereo unspecified), 64.9%.
As for `CC(C)C(CNCc1cccc2c1OCO2)N1CCOCC1` (stereo unspecified), the figure is 21.72%.
As for `CSCC(=O)N1CCCC1c1noc(C2CC2)n1` (stereo unspecified), the figure is 27.44%; as for `CC(=O)N1CCCC(c2ccc3sc(N)nc3n2)C1` (stereo unspecified), 17.01%; as for `Cc1noc(-c2ccc(N3CCCC(C(N)=O)C3)nc2)n1` (stereo unspecified), 22.86%.
With `OCC1CCCCN1CCn1ccnc1-c1ccc2c(c1)OCCO2` (stereo unspecified), the INHIBITION turned out to be 63.46%.
Under `Cc1nc(NC(=O)N2CCCC(N(C)C)C2)nn1C` (stereo unspecified) stands 15.68%; under `Cc1nc(C2CCCN(C(=O)c3cnn(C4CCCCC4)c3)C2)no1` (stereo unspecified), -31.72%.
As for `CC(C)CN1CCCn2nc(CNC(=O)Cc3cccc(O)c3)cc2C1`, the figure is 49.95%.
As for `O=C1CCCN1CCCNCc1cc(O)c2cccc(F)c2n1`, the INHIBITION is on record as 53.12%.
As for `CC(C)C(=O)NCc1cccc(N2CCCCC2=O)c1`, the figure is -8.7%; as for `Cc1ccc(NC(=O)N2CC(C(=O)NC(C)C)C3(CCOCC3)C2)cc1` (stereo unspecified), 33.65%; as for `O=C(Cc1ccc(F)cc1)N1CCn2cc(Cn3cccn3)nc2C1`, -6.3%.
As for `Cc1ccc(N2CCCC(NCC(=O)Nc3cc(C)no3)C2)nn1` (stereo unspecified), the figure is 6.3%; as for `COCC(=O)NCC1(COc2cccnc2)C[C@@H](O)[C@@H](O)C1` (stereo partly specified), -40.44%.
As for `CCOC(=O)N(C)C1CCN(Cc2cnc3ccccn23)CC1`, the figure is 2.26%; as for `CCn1cnnc1CNC(=O)N1CCN(c2cccs2)CC1`, 54.85%; as for `c1ccn(Cc2nnc3n2CCCN(c2cnccn2)C3)c1`, -11.68%.
On to `CN(Cc1cccnc1)CC1CNCc2nccn2C1` (stereo unspecified), for which the INHIBITION is 37.65%.
As for `CN(Cc1ncnn1C)C(=O)CCCn1ccc2cc(Cl)ccc21`, the figure is 57.23%; as for `O=C(c1ccccc1)C1CCN(C(=O)CC2COCCN2)CC1` (stereo unspecified), -13.88%.
As for `c1cc(CN2CCC3(CC2)COC(COCC2CC2)C3)co1` (stereo unspecified), the INHIBITION was 15.02%.
As for `CC(C)NC(=O)[C@@]12CCO[C@@H]1CCN(Cc1ccc3c(c1)OCO3)C2`, the figure is 50.85%.
As for `Cc1cn(Cc2ccccc2)nc1N`, the figure is 43.77%.
Take `CN(C)c1ncccc1CNC(=O)N(Cc1ccccc1F)C1CC1`: the INHIBITION is listed as -20.35%.
As for `Cc1cc(C)n(C2CCCN(C(=O)Cc3ccc(C#N)cc3)C2)n1` (stereo unspecified), the figure is -11.34%; as for `c1cc2nccc(CC3CCCN(C4CCOCC4)CC3)c2cn1` (stereo unspecified), 24.56%.
With `Cc1cc(C(=O)N2CCC3(C2)CN(c2ccsc2)C(=O)CN3C)[nH]n1` (stereo unspecified), the INHIBITION stood at 13.04%.
As for `CN1CCCC(c2cccc(-c3cccc(Cl)c3)n2)C1` (stereo unspecified), the figure is 51.5%; as for `Cc1ccc(NC2CCN(C(=O)c3cccnc3O)CC2)nn1`, -31.57%; as for `Clc1ccc(-c2nnc([C@H]3CCN(C4CCCCC4)C3)o2)cc1`, -57.27%.
`CN(C)c1ncc(CNC(=O)Nc2ccc(C(F)(F)F)cc2)n1C`: the INHIBITION was 47.59%.
As for `NCC1[C@H]2CN(CCc3ccccc3)C[C@@H]12` (stereo partly specified), the figure is -7.41%.
As for `Cc1ccoc1C(=O)N1C[C@@H](OCC2CC2)[C@H]2OCCC[C@H]21`, the figure is 8.25%; as for `CCN(Cc1ccccc1)c1ncnc2c(C)nn(CC)c12`, -4.77%.
Under `COc1cccc(-c2noc3c2CN(c2ncnc4c2CCC4)CC3)c1` stands 62.51%; under `O=S(=O)(N1CCOCC1)N1CCC(Oc2cnccn2)CC1`, -7.91%.
On to `COc1ccc(C)cc1CN1CCCC1c1noc(C2CC2)n1` (stereo unspecified), for which the INHIBITION is -14.17%.
As for `Cc1cc(C(C)NC(=O)c2cnc3onc(C)c3c2)c(C)o1` (stereo unspecified), the figure is 4.49%; as for `CCCc1nc(CN(CC)Cc2ccc(S(C)(=O)=O)cc2)no1`, -5.31%; as for `NC(=O)C1CN(C(=O)Nc2ccc(SC(F)(F)F)cc2)CCO1` (stereo unspecified), -31.17%.
Under `Nc1cc(N2CCC(c3cc(Cc4ccccc4)n[nH]3)CC2)ccn1` stands 60.35%; under `CC(C)C(C)(O)CNc1cccc(F)c1C#N` (stereo unspecified), 28.1%; under `CCOc1cccc(NC(=O)c2cnc(C)cn2)n1`, 29.97%.
As for `CCOCC(O)CN1CCN(C(=O)Cc2ccc3c(c2)CCC3)CC1` (stereo unspecified), the figure is 24.88%.
As for `CC(C)OC(=O)CNC(=O)Nc1ccc(-c2nc(C(C)C)no2)cc1`, the INHIBITION is -13.72%.
Regarding `c1nc(N2CCCC(Cn3cncn3)C2)c2sccc2n1` (stereo unspecified), the INHIBITION came out at 68.24%.
As for `COc1nc2ccn(CCc3scnc3C)c(=O)c2cc1C#N`, the figure is 0.31%; as for `COc1ccc2c(ccn2CCC(=O)/N=c2\[nH]nc(C3CCCO3)s2)c1` (stereo unspecified), 1.57%; as for `Cc1cc(C)n(CC2CCCN2C(=O)c2cccc3c2OCO3)n1` (stereo unspecified), -72.55%.
